This passage reports growth results from PubChem BioAssay (NCI).

Molecules are shown by their SMILES. Compounds without any hit were thinned out: in the full panel of roughly 83,000, 20% have a hit.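 Growth was measured after 48 h exposure to one concentration of compound in 96-well plates. Values under 10 count as active.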 The source made the active and inactive calls.

The subject of this test is MDA-MB-468 breast. The test is described as follows: NCI-60 one-dose screen, 48 h (100 = growth as untreated, 0 = no growth, -100 = all killed). The following applies: 10 µM unless noted.
Consider `Cc1ccc(NC(=O)CSc2nnc3n(Cc4ccccc4)c(=O)c4c(C)c(C(N)=O)sc4n23)cc1`, for which the growth was 107% (inactive). On to `CC(O)COc1ccc(-c2ccccc2)cc1` (stereo unspecified), for which the growth was 102% (inactive).

Consider `Cc1c(C(N)=O)sc2c1c(=O)n(Cc1ccccc1)c1nnc(-c3ccc(Br)cc3)n21`, for which the growth was 29.8% (inactive). Then `COc1cc2c(cc1OC)C(Sc1ccc(F)cc1)c1c(nc(N)c(C#N)c1N)O2` (stereo unspecified), with -56.4% (active); and `O=C1Nc2ccc(Br)cc2/C1=N\c1nnc(-c2ccc(Cl)cc2)o1`, with 51.8% (inactive); and `CC(=O)/C(=C\c1ccc(Cl)cc1)c1ccccc1`, with 0.454% (active). For `Clc1ccc(Nc2ccnc(N3CCN(c4ccnc5cc(Cl)ccc45)CC3)n2)cc1`, the growth was 39.4% (inactive). As to `COc1cccc(-c2cc(-c3cccs3)c(C#N)c(=O)[nH]2)c1`, the growth is 107% (inactive). With `COc1ccc(-c2nc(-c3ccccc3)c(-c3ccccc3)n2C2CC2)cc1OC1CCCCC1`, the growth is 58.8% (inactive). Next, `O=C1Nc2ccccc2/C1=C/c1ccc[nH]1`: -26% (active); `CC1=C(C(=O)Nc2ccccc2)C(c2ccc3c(c2)OCO3)NC(=S)N1` (stereo unspecified): 108% (inactive). `COc1cccc(/C=C/C(=O)c2ccc(NC(=O)COc3cccc4cccnc34)cc2)c1`: the growth is 90.9% (inactive). Then `O=C(/C=C/c1ccco1)Nc1ncc(Cc2ccc(F)cc2)s1`, with 21.5% (inactive).

Regarding `Cc1ccc(C)c(CCO)c1`, the growth was 93.5% (inactive). Consider `CC(CCc1ccc(Cl)c(Cl)c1)NCc1ccc(C(C)(C)C)cc1` (stereo unspecified), for which the growth was 30.8% (inactive). Then `O=c1[nH]c2cc(Cl)c(Cl)cc2n2cc3ncccc3c12`, with 0.904% (active).
